The text below walks through data of PubChem BioAssay (NCI).

Structures are written as SMILES. About 83,000 compounds went through this panel and 20% of them were active in at least one assay; those are over-represented in the sample as a whole.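 For each line, cells grew in 96-well plates with the test compound present at a single concentration for 48 hours.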 Values without a mark were called inactive. Activity calls are given as the source filed them.

The test system of the assay is EKVX NSCLC. In words: NCI-60 one-dose screen, 48 h (100 = growth as untreated, 0 = no growth, -100 = all killed). As to conditions: 10 µM unless noted. The procedure:
Growth inhibition of the EKVX human Non-Small Cell Lung tumor cell line is measured as a screen for anti-cancer activity. Cells are grown in 96 well plates and exposed to the test compound for 48 hours. Compounds are tested at a single concentration, which is 10^-5 M for most compounds. The reported endpoint is percent growth (GI% or GIPRCNT), where numbers from 0 - 100% represent growth inhibition, and numbers from -100% - 0 represent cell death. For example, a value of 40 represents 60% growth inhibition. A value of 0 means no net growth occurred over the course of the experiment. A value of -40 indicates 40% of cells at the beginning of the experiment died by the end of the experiment. A value of -100 means all cells are dead at the end of the experiment.
NCI-60 Human Tumor Cell Lines Screen was performed using the standard one-dose NCI protocol, which is described in more detail at https://dtp.cancer.gov/discovery_development/nci-60/default.htm.
Compounds with GIPRCNT values below 10 were considered active. Activity score was based on GIPRCNT using the following formula: […]
Score is 0 for GIPRCNT values of 100 or above, 50 for GIPRCNT values of 0, and 100 for GIPRCNT values of -100.
Turning to `Cc1[nH]c(-c2nc3ccccc3[nH]2)c(C)c1C(=O)NNc1ccc(Cl)cc1`, the growth was 94.2%.

For `COc1c(C)cnc(CSc2nc(-c3ccc(C)cc3)cn2-c2ccc(Cl)cc2)c1C`, the growth was 92.1%. Next, `NC(N)=N/N=C(/c1ccccc1)c1ccc(N)cc1`: 88.2%. For the molecule `O=c1[nH]c(NCc2nnnn2-c2ccc(Br)cc2)nc2sc3c(c12)CCCC3`, the growth is 96.3%.

For `NC(=O)c1c(NC(=O)c2ccc(C(F)(F)F)cc2Cl)sc2c1CCC(=O)C2`, the growth is -9.99% (active).

In the case of `N=C(N)c1ccc(-c2ccc(-c3ccc(Cl)c(Cl)c3)o2)nc1`, the growth is 97.3%. Next, `CC(C)CCC[C@@H](C)[C@H]1CCC2C3=CCn4c(=O)ccc(=O)n4C3CC[C@@]21C` (stereo not given in full): -82.2% (active).

For `Clc1cnc(Nc2ccc(OCCN3CCCC3)cc2)nc1NCc1ccco1`, the growth is 25.2%. The result for `CC(C)(C)c1ccc(C(=O)Nc2sc3c(c2C(N)=O)CCC(=O)C3)cc1` reads 5.58% (active); that for `Cc1c(C(=O)O[C@H]2[C@@H]3[C@H](C)CC[C@H]3[C@]3(C)O[C@@]2(C2CCCCC2)C[C@H]3OC(=O)CO)ccc2ccccc12`, 41.8%; that for `CCN(CC)CC(O)CNc1c2ccc(Cl)cc2nc2ccc(OC)cc12` (stereo not given), 7.93% (active). The result for `CO/C(=C1/NC(=O)C(Cc2ccc(O)c(Br)c2)N(C)C(=O)C(C)NC(=O)CCC/C=C(\C)CCC(C)OC1=O)c1ccccc1` (stereo not given) reads -25.3% (active). The result for `Nc1ccc2c(S(=O)(=O)O)ccc(S(=O)(=O)O)c2c1` reads 103%; that for `Cc1cc(Cl)nc(N(CCCNc2ccnc3cc(Cl)ccc23)Cc2ccccn2)n1`, 64.7%. With `CCc1cc(Cc2cc(CC)cc(C(C)(C)C)c2O)c(O)c(C(C)(C)C)c1`, the growth was 17.7%. The result for `NC(=S)c1csc(CCNC(=O)c2ccccc2)n1` reads 115%.

For `CCCCCOC(=O)c1ccc(NC(=O)CNCC(C)C)cc1`, the growth is 90.8%. With `CCNCCNc1cc(-c2ccc(F)cc2)c(C#N)c2nc3ccccc3n12`, the growth was 78.4%. Next, `CNC(=O)NCC1OC(n2cnc3c(NC(=O)Nc4ccccc4)ncnc32)C2OC(C)(C)OC12` (stereo not given): 102%; `COc1cc2c(c(OC)c1OC)C(=O)/C(=C/c1cc(C)c(O)c(C)c1)S2`: 43.9%; `CSc1ccc(Cl)c(C(=O)Nc2sccc2C(N)=O)c1`: 108%.

Consider `Cc1cc(C)on1`, for which the growth was 99.2%. Next, `O=[N+]([O-])c1ccc(-c2cc3c(Nc4ccc(Sc5nc6ccccc6s5)c(Cl)c4)ncnc3s2)cc1`: 39.7%; `O=C(CC12CC3CC(CC(C3)C1)C2)NCCOCCOCCNC(=O)c1cc2c(o1)C(=O)c1ccccc1C2=O`: -66.4% (active). The result for `CC(C)c1ccc(NC(=O)Cc2ccc(Nc3ncnc4cc(-c5cnn(CCN(C)C)c5)ccc34)cc2)cc1` reads -49.6% [30 µM] (active). Next, `C=C(C)[C@@H]1CC[C@]2(CN)CC[C@]3(C)[C@H](CC[C@@H]4[C@@]5(C)CCC(N)[C@@](C)(CO)[C@@H]5CC[C@]43C)[C@@H]12` (stereo not given in full): 21.3%; `CC(C)c1ccc(C(=O)OC(=O)c2ccc(C(C)C)cc2)cc1`: 99.7%; `Cn1cc(Nc2nccc(-c3ccc(N4CCCC4)c(C#N)c3)n2)cn1`: 57%. Consider `COc1ccc(Oc2nc(Nc3ccc(N4CCCCC4)nc3)ncc2NC(=O)c2cc(OC)cc(OC)c2)cc1`, for which the growth is 40.8%. The result for `CC(=O)Nc1ccc2c(c1)Cc1c(F)cccc1-2` reads 101%; that for `CN(C)CN1CCN(c2ccc3nc(-c4ccc5nc(-c6ccc(C(F)(F)F)cc6)[nH]c5c4)[nH]c3c2)CC1`, 79%; that for `O=C(/C=C/C12c3ccccc3C(c3ccccc31)C1C(=O)N(c3ccc(Cl)cc3)C(=O)C12)c1ccccn1` (stereo not given), -34.8% (active). Next, `Cc1ccc(S(=O)(=O)N(CC[C@@H]2C[C@H]2c2cc3ccccc3o2)C(=O)NC2CCCCC2)cc1`: 101%; `COc1ccc(-n2ncn(CCCCCCn3cnn(-c4ccc(OC)cc4)c3=O)c2=O)cc1`: 85.8%.

For `CCOc1cc(C2C(Cl)C(=O)N2n2cnnc2)ccc1O` (stereo not given), the growth was 109%. Next, `COc1ccc(C2CC(c3ccccc3)=NN2c2nc(C)c(C(C)=O)s2)cc1` (stereo not given): 94.6%; `COc1cc(/C=C/c2nc(Nc3ccc(S(=O)(=O)Nc4cc(C)on4)cc3)c3ccccc3n2)ccc1O`: 73.3%. With `Fc1ccc(Nc2nc(Nc3ccc(-c4nc5ccccc5[nH]4)cc3)c3cn[nH]c3n2)cc1`, the growth is 72.4%. In the case of `CCN(CC)CC(=O)Nc1cccc(C(=O)OC(C)C)c1`, the growth was 96.4%.

`CCCCNC(=O)c1cc(NCc2cc(O)ccc2O)ccc1O`: the growth is 95%.
